According to PubChem BioAssay AID1159580 (chemical genetic matrix, 2015):
Screen size: about 5,500 compounds; about 2,000 (36%) were called active. About 18% were inconclusive and are not listed. Rule as the data show it: active = normalized growth mostly below about 0.91 (no sharp cut-off); inconclusive = no clear call, values can overlap the other calls; inactive = mostly above about 0.92. The list shows a part of the results.

Experiment: chemical genetic growth profiling, strain panel (AID 1159580);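 also: tested at 20 µM; growth read once vehicle control cultures reached saturation at 30 °C; 1 = growth at the plate median or of vehicle wells; lower values mean less growth of the strain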
Conditions: S. cerevisiae deletion strains, growth OD

Measured: normalized growth

Cn1c(=O)c2[nH]c(-c3ccccc3)nc2n(C)c1=O
inactive: locus YAL013W, strain DEP1, hits give low values 0.995 | locus YAL040C, strain CLN3, hits give low values 0.984 | locus YCL061C, strain MRC1 (second series), hits give low values 0.983 | locus YDR150W, strain NUM1, hits give low values 0.975 | locus YDR363W, strain ESC2, hits give low values 1.01 | locus YER002W, strain NOP16, hits give low values 0.97 | locus YGR078C, strain PAC10, hits give low values 1 | locus YNL175C, strain NOP13, hits give low values 0.986 | locus YNL197C, strain WHI3, hits give low values 0.99 | locus YNL224C, strain SQS1, hits give low values 0.992 | locus YOR083W, strain WHI5 (second series), hits give low values 1 | locus YPL241C, strain CIN2, hits give low values 0.992
